Where “and” joins values, the source holds several entries; their conditions need not be identical. Identical values can stand only once. Inconclusive results are not listed. Some structures have more than one record in an assay (separate samples or runs), and their calls can disagree. Calls of active or inactive are those of the source. Rule for the calls: active = hit-call score of the fitted dose curve at least 0.9, where 1 is the maximum; inconclusive = response in the unintended direction; inactive = score below 0.9.

This experiment has as its target Cytochrome P450 2C19 (Homo sapiens) (UniProt P33261). Kind of experiment: NVS_ADME_hCYP2C19: NovaScreen (NVS) CYP450-related Enzyme Activity (ADME) Assay for human CYP2C19 (AID 2283113).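 For AC50: potency for inhibition seen as loss of fluorescent signal.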 The procedure:
NVS_ADME_hCYP2C19 is a biochemical, single-readout assay that uses extracted gene-proteins from insect cells in a cell-free assay. Measurements were taken 1 hour after chemical dosing in a 96-well plate.NVS_ADME_hCYP2C19 is one of one assay component(s) measured or calculated from the NVS_ADME_hCYP2C19 assay. It is designed to make measurements of enzyme activity, a form of enzyme reporter, as detected with fluorescence intensity signals by Fluorescence technology.Data from the assay component NVS_ADME_hCYP2C19 was analyzed into 1 assay endpoint. This assay endpoint, NVS_ADME_hCYP2C19, was analyzed in the positive analysis fitting direction relative to Acetonitrile as the negative control and baseline of activity. Using a type of enzyme reporter, loss-of-signal activity can be used to understand changes in the enzymatic activity as they relate to the gene CYP2C19. Furthermore, this assay endpoint can be referred to as a primary readout, because this assay has produced multiple assay endpoints where this one serves a enzymatic activity function. To generalize the intended target to other relatable targets, this assay endpoint is annotated to the cyp intended target family, where the subfamily is xenobiotic metabolism.
Binding assays used specific radioligands (tritiated, iodinated) with non-radioactive competitive displacement ligands in agonist or antagonist protocols (as indicated) and various reference compounds and inhibitors to titrate specific binding to receptors and transporters. Most enzyme assays (CYPs, kinases, phosphatases, proteases, HDACs) used recombinant protein and specific substrates (fluorescence mostly, some colorimetric and radioactive) and inhibitors, followed by a biochemical separation of substrate and product. All assays for the biochemical HTS were initially run in duplicate at a single concentration (10 uM for CYP450 assays and 25 uM for all others). […] Each assay was run with positive and negative controls, and concurrent controls on every plate. The follow-up (secondary) screen tested active chemical-pairs in concentration series, as well as a few additional assays not tested in the primary screen, some selected negative inactives, and several cases re-run in the concentration series for confirmatory purposes.
In general, AC50 refers to the midpoint of the concentration-response curve, whichever way the signal moves. `CCCN(CCC)C(=O)SCC`: the result was inactive and the concentration at half-maximal activity (AC50) is 8.68 µM (active).

`O=C(c1ccc(O)cc1O)c1ccc(O)cc1O`: the concentration at half-maximal activity (AC50) is 6.3 µM (active). Same read-out and setting: as for `C#C[C@]1(O)CC[C@H]2[C@@H]3CCC4=CC(=O)CC[C@@H]4[C@H]3CC[C@@]21CC`, the figure is 1.24 µM (active); as for `CCOC(=O)NCCOc1ccc(Oc2ccccc2)cc1`, 0.816 µM (active). On the same count and under the same terms, as for `CCCOC(=O)c1ccc(C(=O)OCCC)nc1`, the figure is 6.74 µM (active); as for `CC(=O)[C@H]1CC[C@H]2[C@@H]3CCC4=CC(=O)CC[C@]4(C)[C@H]3CC[C@]12C`, 2.46 µM (active) and 4.48 µM (active) and 6.21 µM (active). As for `CCCCOC(=O)C(C)Oc1ccc(Oc2ccc(C(F)(F)F)cn2)cc1` (stereo unspecified), the outcome was inactive.

Turning to `CCCCCOC(=O)COc1cc(N2C(=O)C3=C(CCCC3)C2=O)c(F)cc1Cl`, the AC50 was 4.42 µM (active). Regarding `CCCCC(CC)CN1C(=O)C2C3C=CC(C3)C2C1=O` (stereo unspecified), the half-maximal activity concentration (AC50) is 8.18 µM (active).

In the case of `N#CSCSc1nc2ccccc2s1`, the AC50 is 4.76 µM (active). The same measure, in the same setting: as for `CCOC(=O)C(C)Oc1ccc(Oc2nc3ccc(Cl)cc3o2)cc1` (stereo unspecified), the figure is 10 µM (active).

Consider `Cc1nn(C)c(Oc2ccccc2)c1C=NOCc1ccc(C(=O)OC(C)(C)C)cc1`, for which the AC50 is 3.32 µM (active). As to `CC(C)CCCCCCc1ccc(O)cc1`, the half-maximal activity concentration (AC50) is 2.75 µM (active). On the same count and under the same terms, as for `CCN(Cc1c(F)cccc1Cl)c1c([N+](=O)[O-])cc(C(F)(F)F)cc1[N+](=O)[O-]`, the figure is 10 µM (active). Consider `CC1(C)C(C=C(Cl)Cl)C1C(=O)OCc1cccc(Oc2ccccc2)c1` (stereo unspecified), for which the compound was classed as inactive. Consider `COc1nc(C)nc(NC(=O)NS(=O)(=O)c2ccccc2OCCCl)n1`, for which the AC50 was 0.0177 µM (active). Still for that read-out and setting: as for `C#CCOC(=O)[C@@H](C)Oc1ccc(Oc2ncc(Cl)cc2F)cc1`, the figure is 1.5 µM (active).

For `CCOC(=O)[C@H](C)Oc1ccc(Oc2nc3ccc(Cl)cc3o2)cc1`, the compound was classed as inactive. Take `CCCCC(CC)COC(=O)c1ccccc1C(=O)O` (stereo unspecified): the AC50 is 7.13 µM (active). `C=CCOC(Cn1ccnc1)c1ccc(Cl)cc1Cl` (stereo unspecified): the half-maximal activity concentration (AC50) is 0.062 µM (active). As for `CCCCOCCOCCOCc1cc2c(cc1CCC)OCO2`, the AC50 is 1.73 µM (active).

For the compound `CC(C)(C)[C@@H](O)[C@@H](Cc1ccc(Cl)cc1)n1cncn1`, the half-maximal activity concentration (AC50) was 0.172 µM (active).

In the case of `CCCCCCC(C)OC(=O)COc1nc(F)c(Cl)c(N)c1Cl` (stereo unspecified), the AC50 is 4.62 µM (active).

`CCCCOC(=O)[C@@H](C)Oc1ccc(Oc2ccc(C(F)(F)F)cn2)cc1`: the compound was classed as inactive. On the same count and under the same terms, as for `S=C(S)NCCNC(=S)S.[Mn+2].[S-]C([S-])=NCCN=C([S-])[S-].[Zn+2]`, the entry is “inactive”.

For `S=C([S-])NCCNC(=S)[S-].[Mn+2]`, the half-maximal activity concentration (AC50) was 5.86 µM (active). Still for that read-out and setting: as for `COC(=O)c1ccccc1C(=O)O`, the figure is 5.84 µM (active); as for `Oc1ccc(C(c2ccc(O)cc2)C(Cl)(Cl)Cl)cc1`, 1.03 µM (active).

As to `CC(=O)S[C@@H]1CC2=CC(=O)CC[C@]2(C)[C@H]2CC[C@@]3(C)[C@@H](CC[C@@]34CCC(=O)O4)[C@H]12`, the AC50 was 6.12 µM (active).

Take `CSC(=O)c1cccc2nnsc12`: the concentration at half-maximal activity (AC50) was 3.95 µM (active).

For the origin of these results see PubChem BioAssay (EPA / NIEHS).
